Test results as given in the supplement of paper PMC10849652.
About 8,800 targets were measured; listed, in parts, are those with a hit and a random draw of the rest. About 0.5% of all pairs of compound and target were hits. A number with no mark means an inactive call.

Tests used:
Experiment in all cases: log2 fold change, soluble protein after heating vs DMSO (PISA); higher = thermal stabilisation; K562 lysate, 10 uM; active = over 0.2 and 3.5 SD of the protein, either way, in both replicates (recomputed)
vemurafenib = compound: CCCS(=O)(=O)Nc1ccc(F)c(C(=O)c2c[nH]c3ncc(-c4ccc(Cl)cc4)cc23)c1F [vemurafenib]
Outline: (§1)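 Pellets of K562 cells were dounce-homogenised in PBS pH 7.4 with 1 mM MgCl2, and the crude extract was held at 1 mg/mL protein for a 30 min treatment with 10 μM compound. Aliquots were heated for 3 min over 48°C-58°C and pooled before NP-40 was added to 0.5% at 4°C. The supernatant from 21,000xg for 90 min was quantified by TMTpro 16plex LC-MS/MS with channel sums equalised. Values are reported from duplicates as log-two fold change in thermal stability relative to solvent controls.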

[1] = compound: CCCS(=O)(=O)Nc1ccc(F)c(C(=O)c2c[nH]c3ncc(Cl)cc23)c1F
Outline: as §1

barasertib = compound: CCN(CCCOc1ccc2c(Nc3cc(CC(=O)Nc4cccc(F)c4)[nH]n3)ncnc2c1)CCOP(=O)(O)O [barasertib]
Outline: as §1

[2] = compound: CC[C@@H]1C(=O)N(C)c2cnc(Nc3ccc(C(=O)NC4CCN(C)CC4)cc3OC)nc2N1C1CCCC1
Outline: as §1

volasertib = compound: CC[C@@H]1C(=O)N(C)c2cnc(Nc3ccc(C(=O)N[C@H]4CC[C@H](N5CCN(CC6CC6)CC5)CC4)cc3OC)nc2N1C(C)C [volasertib]
Outline: as §1

[3] = compound: CCn1c(C(=O)N(C2CC2)C2CC2)cc2c3c(ncn3C)c(Nc3cc(C)n(C)n3)nc21
Outline: as §1

[4] = compound: CCn1cc(-c2ccnc3[nH]c(-c4cccc(CN(C)C)c4)cc23)c(-c2ccc(NC(=O)N(C)C)cc2)n1
Outline: as §1

[5] = compound: CN1CCC(CNc2ccc3ncc(-c4cccc(OC(F)(F)F)c4)n3n2)CC1
Outline: as §1

saracatinib = compound: CN1CCN(CCOc2cc(OC3CCOCC3)c3c(Nc4c(Cl)ccc5c4OCO5)ncnc3c2)CC1 [saracatinib]
Outline: as §1

sotrastaurin = compound: CN1CCN(c2nc(C3=C(c4c[nH]c5ccccc45)C(=O)NC3=O)c3ccccc3n2)CC1 [sotrastaurin]
Outline: as §1

Chain of UniProt Q9NZJ0 (Q9NZJ0 whole entry, looked up): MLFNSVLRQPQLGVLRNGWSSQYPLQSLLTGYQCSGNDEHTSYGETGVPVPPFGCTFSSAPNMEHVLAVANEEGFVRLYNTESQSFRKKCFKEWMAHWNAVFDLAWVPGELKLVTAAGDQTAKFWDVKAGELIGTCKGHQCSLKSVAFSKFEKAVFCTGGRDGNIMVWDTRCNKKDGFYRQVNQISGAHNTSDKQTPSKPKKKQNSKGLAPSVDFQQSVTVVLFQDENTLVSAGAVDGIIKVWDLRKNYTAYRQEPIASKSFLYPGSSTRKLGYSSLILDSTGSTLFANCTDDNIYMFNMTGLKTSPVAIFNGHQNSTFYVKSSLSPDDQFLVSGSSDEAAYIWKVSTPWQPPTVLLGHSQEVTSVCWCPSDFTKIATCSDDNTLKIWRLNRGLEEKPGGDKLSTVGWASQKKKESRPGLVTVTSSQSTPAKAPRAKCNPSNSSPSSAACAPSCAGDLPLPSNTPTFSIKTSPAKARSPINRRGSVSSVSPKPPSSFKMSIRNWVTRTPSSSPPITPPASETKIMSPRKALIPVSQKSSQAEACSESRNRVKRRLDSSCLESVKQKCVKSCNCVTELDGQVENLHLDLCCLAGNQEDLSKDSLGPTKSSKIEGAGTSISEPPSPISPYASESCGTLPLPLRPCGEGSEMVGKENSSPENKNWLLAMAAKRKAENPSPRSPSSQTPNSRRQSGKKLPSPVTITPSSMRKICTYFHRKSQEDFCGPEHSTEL
Chain of UniProt Q14C86 (Q14C86 whole entry, looked up): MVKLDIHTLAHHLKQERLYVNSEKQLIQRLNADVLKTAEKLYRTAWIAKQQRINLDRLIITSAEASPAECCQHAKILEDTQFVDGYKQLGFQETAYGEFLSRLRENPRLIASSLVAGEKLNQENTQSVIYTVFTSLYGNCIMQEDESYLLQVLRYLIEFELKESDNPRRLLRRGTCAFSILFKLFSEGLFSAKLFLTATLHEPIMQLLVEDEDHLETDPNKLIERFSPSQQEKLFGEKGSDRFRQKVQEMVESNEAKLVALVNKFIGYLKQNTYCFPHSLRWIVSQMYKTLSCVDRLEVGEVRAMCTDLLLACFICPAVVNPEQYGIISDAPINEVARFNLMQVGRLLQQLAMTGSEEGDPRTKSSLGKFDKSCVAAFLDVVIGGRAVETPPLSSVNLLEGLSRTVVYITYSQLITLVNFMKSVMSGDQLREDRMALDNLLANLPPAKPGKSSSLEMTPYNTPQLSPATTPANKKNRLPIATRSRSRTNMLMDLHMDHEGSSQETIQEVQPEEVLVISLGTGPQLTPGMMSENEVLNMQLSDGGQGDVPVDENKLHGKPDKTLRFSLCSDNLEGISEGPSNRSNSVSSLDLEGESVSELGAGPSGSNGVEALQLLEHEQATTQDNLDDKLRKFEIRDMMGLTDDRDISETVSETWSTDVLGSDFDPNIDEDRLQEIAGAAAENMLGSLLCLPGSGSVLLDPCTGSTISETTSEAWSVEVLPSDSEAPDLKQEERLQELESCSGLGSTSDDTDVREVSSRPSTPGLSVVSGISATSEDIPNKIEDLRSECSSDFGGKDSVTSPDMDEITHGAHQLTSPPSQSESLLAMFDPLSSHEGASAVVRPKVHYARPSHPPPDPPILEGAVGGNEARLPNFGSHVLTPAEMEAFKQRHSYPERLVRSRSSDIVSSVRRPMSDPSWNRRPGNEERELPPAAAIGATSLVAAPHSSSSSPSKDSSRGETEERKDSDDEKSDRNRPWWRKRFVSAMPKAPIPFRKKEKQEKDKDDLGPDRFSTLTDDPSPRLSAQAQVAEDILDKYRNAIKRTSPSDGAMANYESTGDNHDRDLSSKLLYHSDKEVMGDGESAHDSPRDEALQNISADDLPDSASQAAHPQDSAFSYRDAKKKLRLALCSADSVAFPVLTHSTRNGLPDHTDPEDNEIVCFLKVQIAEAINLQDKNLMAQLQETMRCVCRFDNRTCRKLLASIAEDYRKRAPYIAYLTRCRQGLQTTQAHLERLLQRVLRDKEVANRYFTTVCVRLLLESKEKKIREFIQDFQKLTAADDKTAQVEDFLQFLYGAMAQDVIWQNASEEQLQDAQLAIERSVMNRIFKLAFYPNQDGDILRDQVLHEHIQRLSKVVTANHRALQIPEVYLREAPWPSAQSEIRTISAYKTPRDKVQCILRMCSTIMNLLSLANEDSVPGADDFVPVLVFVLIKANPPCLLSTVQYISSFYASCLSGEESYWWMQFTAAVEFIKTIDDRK
Chain of UniProt Q8TAG9 (Q8TAG9 whole entry, looked up): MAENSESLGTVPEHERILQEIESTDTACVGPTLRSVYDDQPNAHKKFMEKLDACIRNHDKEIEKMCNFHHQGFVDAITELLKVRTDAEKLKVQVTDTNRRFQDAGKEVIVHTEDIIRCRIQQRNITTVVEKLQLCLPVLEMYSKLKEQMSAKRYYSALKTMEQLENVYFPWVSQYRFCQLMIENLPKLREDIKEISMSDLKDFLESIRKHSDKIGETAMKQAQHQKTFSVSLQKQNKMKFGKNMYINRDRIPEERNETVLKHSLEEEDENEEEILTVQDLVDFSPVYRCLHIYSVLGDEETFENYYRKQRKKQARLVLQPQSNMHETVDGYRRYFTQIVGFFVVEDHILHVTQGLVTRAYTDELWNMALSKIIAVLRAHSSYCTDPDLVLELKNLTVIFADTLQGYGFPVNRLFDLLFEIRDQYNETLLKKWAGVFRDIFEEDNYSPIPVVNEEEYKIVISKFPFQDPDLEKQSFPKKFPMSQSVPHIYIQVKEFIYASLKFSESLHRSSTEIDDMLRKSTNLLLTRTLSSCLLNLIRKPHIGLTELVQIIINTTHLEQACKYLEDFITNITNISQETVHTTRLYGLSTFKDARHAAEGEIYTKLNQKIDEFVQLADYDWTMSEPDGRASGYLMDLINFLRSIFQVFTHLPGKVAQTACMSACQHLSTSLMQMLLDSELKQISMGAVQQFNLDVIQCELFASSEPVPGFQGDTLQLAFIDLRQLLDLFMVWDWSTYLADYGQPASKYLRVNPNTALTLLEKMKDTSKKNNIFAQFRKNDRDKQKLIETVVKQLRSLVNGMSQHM
Chain of UniProt Q9H790 (Q9H790 whole entry, looked up): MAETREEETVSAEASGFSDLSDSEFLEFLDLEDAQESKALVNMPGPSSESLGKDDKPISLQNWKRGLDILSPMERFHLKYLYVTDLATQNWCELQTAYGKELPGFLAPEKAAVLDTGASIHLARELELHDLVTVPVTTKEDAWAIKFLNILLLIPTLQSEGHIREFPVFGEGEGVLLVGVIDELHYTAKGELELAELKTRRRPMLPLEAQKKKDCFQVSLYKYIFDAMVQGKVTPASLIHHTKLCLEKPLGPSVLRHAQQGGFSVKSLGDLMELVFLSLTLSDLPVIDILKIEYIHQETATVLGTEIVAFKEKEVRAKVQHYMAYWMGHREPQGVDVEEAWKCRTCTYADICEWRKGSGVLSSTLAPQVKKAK
Chain of UniProt P11171 (P11171 whole entry, looked up): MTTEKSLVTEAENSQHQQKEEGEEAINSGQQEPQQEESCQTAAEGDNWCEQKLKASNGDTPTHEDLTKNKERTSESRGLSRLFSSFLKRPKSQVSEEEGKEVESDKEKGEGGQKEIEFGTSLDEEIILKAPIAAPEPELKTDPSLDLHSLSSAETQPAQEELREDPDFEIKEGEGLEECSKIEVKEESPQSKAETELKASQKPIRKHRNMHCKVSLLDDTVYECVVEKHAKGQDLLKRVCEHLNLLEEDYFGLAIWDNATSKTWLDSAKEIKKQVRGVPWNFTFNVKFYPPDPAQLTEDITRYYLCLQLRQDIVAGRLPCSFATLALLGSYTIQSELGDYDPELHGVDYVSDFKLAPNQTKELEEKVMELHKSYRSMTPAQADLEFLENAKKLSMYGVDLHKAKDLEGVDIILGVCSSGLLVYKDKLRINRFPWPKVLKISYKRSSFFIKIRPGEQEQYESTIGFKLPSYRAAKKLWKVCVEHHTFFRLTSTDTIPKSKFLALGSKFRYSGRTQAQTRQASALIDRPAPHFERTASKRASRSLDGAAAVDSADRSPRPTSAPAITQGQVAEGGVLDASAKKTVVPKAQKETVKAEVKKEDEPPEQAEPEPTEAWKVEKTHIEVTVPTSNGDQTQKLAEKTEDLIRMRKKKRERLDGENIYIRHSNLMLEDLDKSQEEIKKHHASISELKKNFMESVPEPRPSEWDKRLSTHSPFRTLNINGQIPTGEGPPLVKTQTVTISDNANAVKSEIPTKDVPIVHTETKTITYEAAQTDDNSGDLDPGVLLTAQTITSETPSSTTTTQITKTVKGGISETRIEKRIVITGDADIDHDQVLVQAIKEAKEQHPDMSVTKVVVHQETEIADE
Chain of UniProt Q9NZC3 (Q9NZC3 whole entry, looked up): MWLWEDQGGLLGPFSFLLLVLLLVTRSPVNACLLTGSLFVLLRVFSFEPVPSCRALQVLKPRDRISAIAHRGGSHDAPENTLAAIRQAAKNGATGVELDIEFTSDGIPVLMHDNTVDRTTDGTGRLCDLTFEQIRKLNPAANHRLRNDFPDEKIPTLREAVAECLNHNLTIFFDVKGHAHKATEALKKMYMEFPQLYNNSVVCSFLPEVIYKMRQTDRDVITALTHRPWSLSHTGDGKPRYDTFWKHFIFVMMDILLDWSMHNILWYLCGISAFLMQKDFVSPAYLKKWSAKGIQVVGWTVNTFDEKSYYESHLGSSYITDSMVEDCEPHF
Chain of UniProt Q9Y6B2 (Q9Y6B2 whole entry, looked up): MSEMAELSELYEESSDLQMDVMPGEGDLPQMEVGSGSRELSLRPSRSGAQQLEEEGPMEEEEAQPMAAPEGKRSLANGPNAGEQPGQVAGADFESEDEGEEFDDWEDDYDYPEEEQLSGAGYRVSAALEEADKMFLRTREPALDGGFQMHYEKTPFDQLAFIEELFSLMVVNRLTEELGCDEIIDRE
Chain of UniProt Q9UKR5 (Q9UKR5 whole entry, looked up): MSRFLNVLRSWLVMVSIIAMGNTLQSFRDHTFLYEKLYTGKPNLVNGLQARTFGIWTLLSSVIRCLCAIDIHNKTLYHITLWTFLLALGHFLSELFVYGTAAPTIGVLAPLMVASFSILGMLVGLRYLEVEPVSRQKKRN
Chain of UniProt Q6IPR1 (Q6IPR1 whole entry, looked up): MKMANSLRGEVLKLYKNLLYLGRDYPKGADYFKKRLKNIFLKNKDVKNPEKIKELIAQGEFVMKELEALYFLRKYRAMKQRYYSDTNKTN

Target	log2 fold change (vemurafenib)	log2 fold change [1]	log2 fold change (barasertib)	log2 fold change [2]	log2 fold change (volasertib)	log2 fold change [3]	log2 fold change [4]	log2 fold change [5]	log2 fold change (saracatinib)	log2 fold change (sotrastaurin)
EXOC6 (UniProt Q8TAG9)	-0.041	0.033	0.032	-0.033	-0.047	0.032	-0.05	-0.075	0.018	0.06
GDE1 (UniProt Q9NZC3)	–	0.038	0.108	0.107	0.092	0.005	1.04 (active)	-0.455 (active)	0.035	-0.064
FAM111A (UniProt Q96PZ2)	-0.02	0.432 (active)	–	-0.34	-0.045	0.112	–	–	0.055	-0.016
EIF2AK3 (UniProt Q9NZJ5)	–	-0.216	–	–	0.231	0.119	-0.063	-0.199	0.01	–
EPN2 (UniProt I3L356)	–	0.212	-0.106	–	-0.026	–	-0.277	0.075	–	–
EIF2B5, A0A3B3ITK8	–	-0.071	–	–	0.081	–	–	–	–	–
DTL (UniProt Q9NZJ0)	-0.007	–	0.044	–	–	0.02	0.065	-0.034	-0.1	-0.03
EXO5 (UniProt Q9H790)	–	–	0.111	–	–	-0.022	–	–	–	0.128
GAPVD1 (UniProt Q14C86)	–	0.116	0.078	–	-0.305	–	–	–	–	–
FNDC3A (UniProt Q9Y2H6)	–	–	–	–	–	0.044	-0.451	0.138	–	-0.113
GCA (UniProt P28676)	–	0.124	–	–	-0.048	–	-0.139	0.168	–	–
EHHADH (UniProt Q08426)	–	0.082	-0.066	0.117	-0.108	-0.037	0.055	-0.037	0.091	-0.044
GC isoform 3 (UniProt P02774)	-0.008	–	–	0.022	–	-0.27	0.146	-0.12	-0.02	0.043
FOXJ2 (UniProt Q9P0K8)	–	–	-0.049	-0.149	–	0.1	-0.062	-0.071	-0.101	–
ELAVL4 (UniProt P26378)	-0.045	0.035	–	-0.119	-0.038	0.054	-0.006	0.029	-0.052	0
DUSP22 isoform 2 (UniProt Q9NRW4)	0.134	-0.109	-0.016	–	0.006	-0.033	-0.125	0.052	0.009	–
FMNL2 isoform 3 (UniProt Q96PY5)	–	0.022	–	–	-0.013	-0.103	–	–	0.04	0.08
GBA2 (UniProt Q9HCG7)	–	0.12	-0.01	0.099	-0.21	0	-0.076	0.025	0.033	0.001
EIF3I (UniProt Q5TFK1)	–	0.147	–	–	-0.112	–	-0.048	0.044	–	–

Target	log2 fold change (vemurafenib)	log2 fold change [1]	log2 fold change (barasertib)	log2 fold change [2]	log2 fold change (volasertib)	log2 fold change [3]	log2 fold change [4]	log2 fold change [5]	log2 fold change (saracatinib)	log2 fold change (sotrastaurin)
EVI5L isoform 2 (UniProt Q96CN4)	–	–	–	–	–	–	0.057	-0.183	–	–
FTSJ1 isoform 2 (UniProt Q9UET6)	-0.164	0.021	–	-0.024	0.013	–	-0.019	0.047	–	–
ESRRB isoform 1 (UniProt O95718)	–	–	-0.004	–	–	-0.118	0.242	-0.127	–	–
FAT1 (UniProt Q14517)	–	0.022	–	0.32	0.025	-0.344	0.001	-0.036	–	-0.333
FOXL2 (UniProt P58012)	–	0.026	0.051	0.01	0.046	0.174	–	–	-0.038	–
FBRSL1, A0A3B3IRR3	0.132	–	0.055	0.069	–	0.085	0	-0.061	-0.028	-0.039
EPS8L2 (UniProt Q9H6S3)	–	0	-0.049	0.022	0.023	-0.034	-0.196	0.056	0.045	-0.049
EID1 (UniProt Q9Y6B2)	–	–	–	0.015	–	0.001	-0.073	0.002	-0.157	–
FAM76B (UniProt Q5HYJ3)	0.048	-0.005	–	0.04	0.005	-0.008	0.025	0.007	-0.003	0.027
EPB41 isoform 4 (UniProt P11171)	–	0.014	–	–	0.134	-0.079	-0.073	-0.065	–	-0.02
FAM53B (UniProt Q14153)	0.046	–	0.009	0.071	–	0.059	-0.096	0.13	0.096	-0.149
GART (UniProt C9JZG2)	–	-0.014	0.086	-0.021	0.06	-0.043	0.135	0.085	–	0.09
ERG28 (UniProt Q9UKR5)	–	-0.012	0.065	0.179	0.048	–	0.541	-0.497 (active)	0.1	–
EWSR1 (UniProt H7BY36)	-0.035	–	-0.055	0.095	–	-0.046	-0.056	-0.043	0.024	-0.02
DYRK1A isoform 2 (UniProt Q13627)	–	–	0.006	–	–	0.308	0.085	0.221	–	0.033
FAM204A (UniProt Q9H8W3)	-0.003	–	–	–	–	0.059	0.273	-0.614 (active)	–	-0.083
DST isoform 3 (UniProt Q03001)	–	–	0.041	0.052	–	–	1.48 (active)	-0.213	–	–
GIPC3 (UniProt Q8TF64)	–	-0.119	0.055	-0.15	-0.041	-0.045	-0.01	0.144	0.029	0.006
ETFRF1 (UniProt Q6IPR1)	0.084	-0.003	0.012	–	-0.03	0	-0.005	-0.03	-0.01	-0.002
